From PubChem BioAssay (EPA / NIEHS)
Values joined by “and” are separate entries in the source; they are usually repeats but may differ in a detail not shown here. Identical values can stand only once. Some structures have more than one record in an assay (separate samples or runs), and their calls can disagree. Active and inactive are the calls of the source. How the source made its calls: active means hit-call score of the fitted dose curve at least 0.9, where 1 is the maximum; inactive means score below 0.9.

Columns and labels:
[1] = read-out: Cytochrome P450 (CYP1A1), CYP1A1 (gene 1543); test: LTEA_HepaRG_CYP1A1: Life Technologies and Expression Analysis (LTEA) Assay for Cytochrome P450 (CYP1A1) using HepaRG (AID 2283454); conditions: mRNA level, 48 h; actives raise or lower the signal
Summary of the method: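 Differentiated human HepaRG cells, after 48 h plating, exposed in duplicate for 48 h in serum-free induction medium to 8 half-log concentrations up to 100 uM in 0.5% DMSO. CYP1A1 mRNA by qRT-PCR, normalized to ACTB/GAPDH/POLR2A; bidirectional fit versus DMSO.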

[2] = read-out: CFLAR gene, CFLAR (gene 8837); test: LTEA_HepaRG_CFLAR: Life Technologies and Expression Analysis (LTEA) Assay for CFLAR gene using HepaRG (AID 2283455); conditions: mRNA level, 48 h; actives raise or lower the signal
Summary of the method: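 HepaRG cells were plated for 48 h, switched to serum-free induction medium, then exposed in duplicate for 48 h to 8 concentrations (top 100 uM, half-log steps, 0.5% DMSO). CFLAR mRNA was measured by qRT-PCR, normalized to ACTB, GAPDH and POLR2A.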

[3] = read-out: Forkhead box O1 (FOXO1), FOXO1 (gene 2308); test: LTEA_HepaRG_FOXO1: Life Technologies and Expression Analysis (LTEA) Assay for Forkhead box O1 (FOXO1) using HepaRG (AID 2283456); conditions: mRNA level, 48 h; actives raise or lower the signal
Summary of the method: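 Differentiated human HepaRG cells in serum-free induction medium were exposed in duplicate for 48 h to eight half-log concentrations (top 100 uM, 0.5% DMSO). FOXO1 mRNA was measured by TaqMan qRT-PCR, normalised to ACTB, GAPDH and POLR2A, and fitted bidirectionally against DMSO.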

[4] = read-out: growth arrest and DNA damage 45 (GADD45A), GADD45A (gene 1647); test: LTEA_HepaRG_GADD45A: Life Technologies and Expression Analysis (LTEA) Assay for growth arrest and DNA damage 45 (GADD45A) using HepaRG (AID 2283458); conditions: mRNA level, 48 h; actives raise or lower the signal
Summary of the method: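 Human HepaRG liver cells are treated in duplicate for 48 h with chemicals in 0.5% DMSO, highest concentration 100 uM. Expression is read by qRT-PCR and analyzed in both directions against vehicle.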

[5] = read-out: ABC Transporter (ABCB1), ABCB1 (gene 5243); test: LTEA_HepaRG_ABCB1: Life Technologies and Expression Analysis (LTEA) Assay for ABC Transporter (ABCB1) using HepaRG (AID 2283460); conditions: mRNA level, 48 h; actives raise or lower the signal
Summary of the method: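 Differentiated human HepaRG cells, plated 48 h then switched to serum-free induction medium, were exposed in duplicate to eight half-log concentrations up to 100 uM in 0.5% DMSO for 48 h. ABCB1 mRNA was measured by TaqMan qRT-PCR, normalized to ACTB/GAPDH/POLR2A.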

[6] = read-out: growth arrest and DNA damage 45 (GADD45B), GADD45B (gene 4616); test: LTEA_HepaRG_GADD45B: Life Technologies and Expression Analysis (LTEA) Assay for growth arrest and DNA damage 45 (GADD45B) using HepaRG (AID 2283461); conditions: mRNA level, 48 h; actives raise or lower the signal
Summary of the method: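 Differentiated human HepaRG cells in serum-free induction medium exposed 48 h in duplicate to eight concentrations, top 100 uM, half-log steps, 0.5% DMSO. GADD45B mRNA by TaqMan qRT-PCR, normalized to ACTB, GAPDH, POLR2A; bidirectional fit versus DMSO.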

[7] = read-out: ABC Transporter (ABCC3), ABCC3 (gene 8714); test: LTEA_HepaRG_ABCC3: Life Technologies and Expression Analysis (LTEA) Assay for ABC Transporter (ABCC3) using HepaRG (AID 2283462); conditions: mRNA level, 48 h; actives raise or lower the signal
Summary of the method: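 Differentiated human HepaRG cells exposed 48 h in serum-free induction medium, 0.5% DMSO vehicle, 8-point half-log series to 100 uM in duplicate. ABCC3 mRNA by qRT-PCR, normalised to ACTB, GAPDH, POLR2A; bidirectional fit vs DMSO.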

[8] = read-out: ABC Transporter (ABCB11), ABCB11 (gene 8647); test: LTEA_HepaRG_ABCB11: Life Technologies and Expression Analysis (LTEA) Assay for ABC Transporter (ABCB11) using HepaRG (AID 2283463); conditions: mRNA level, 48 h; actives raise or lower the signal
Summary of the method: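 Differentiated human HepaRG cells were exposed for 48 h in serum-free induction medium to eight half-log concentrations up to 100 uM in 0.5% DMSO. ABCB11 mRNA was quantified by qRT-PCR, normalized to ACTB, GAPDH and POLR2A, and fitted bidirectionally versus DMSO.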

[9] = read-out: ABC Transporter (ABCC2), ABCC2 (gene 1244); test: LTEA_HepaRG_ABCC2: Life Technologies and Expression Analysis (LTEA) Assay for ABC Transporter (ABCC2) using HepaRG (AID 2283464); conditions: mRNA level, 48 h; actives raise or lower the signal
Summary of the method: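 Differentiated HepaRG cells in serum-free induction medium exposed 48 h to eight half-log concentrations up to 100 uM, 0.5% DMSO, in duplicate. ABCC2 mRNA measured by qRT-PCR (TaqMan, Fluidigm), normalized to ACTB, GAPDH and POLR2A. Fitted in both directions against DMSO.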

[10] = read-out: Broad substrate specificity ATP-binding cassette transporter ABCG2 (Homo sapiens) (UniProt Q9UNQ0); test: LTEA_HepaRG_ABCG2: Life Technologies and Expression Analysis (LTEA) Assay for ABC Transporter (ABCG2) using HepaRG (AID 2283465); conditions: mRNA level, 48 h; actives raise or lower the signal
Summary of the method: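 Differentiated HepaRG cells in serum-free induction medium were exposed for 48 h, in duplicate, to eight half-log concentrations up to 100 uM in 0.5% DMSO. ABCG2 mRNA was measured by TaqMan qRT-PCR, normalized to ACTB, GAPDH and POLR2A, and fitted bidirectionally versus DMSO.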

[11] = read-out: Peroxisomal acyl-coenzyme A oxidase 1 (ACOX1) gene, ACOX1 (gene 51); test: LTEA_HepaRG_ACOX1: Life Technologies and Expression Analysis (LTEA) Assay for Peroxisomal acyl-coenzyme A oxidase 1 (ACOX1) gene using HepaRG (AID 2283467); conditions: mRNA level, 48 h; actives raise or lower the signal
Summary of the method: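 Differentiated human HepaRG cells were exposed in duplicate for 48 h in serum-free induction medium to eight half-log concentrations up to 100 uM in 0.5% DMSO. ACOX1 mRNA was then quantified by TaqMan qRT-PCR, normalized to ACTB, GAPDH and POLR2A.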

[12] = read-out: Alkaline Phosphatase, Placental (ALPP) gene, ALPP (gene 250); test: LTEA_HepaRG_ALPP: Life Technologies and Expression Analysis (LTEA) Assay for Alkaline Phosphatase, Placental (ALPP) gene using HepaRG (AID 2283468); conditions: mRNA level, 48 h; actives raise or lower the signal
Summary of the method: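 HepaRG cells plated 48 h, then exposed in duplicate for 48 h in serum-free induction medium to 8-point half-log series from 100 uM in 0.5% DMSO. ALPP mRNA by TaqMan qRT-PCR, normalized to ACTB/GAPDH/POLR2A; bidirectional fit versus DMSO.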

[13] = read-out: Bcl-2 (BAD) gene, BAD (gene 572); test: LTEA_HepaRG_BAD: Life Technologies and Expression Analysis (LTEA) Assay for Bcl-2 (BAD) gene using HepaRG (AID 2283469); conditions: mRNA level, 48 h; actives raise or lower the signal
Summary of the method: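 Differentiated human HepaRG cells in serum-free induction medium were exposed in duplicate for 48 h to eight concentrations (top 100 uM, half-log steps, 0.5% DMSO). BAD mRNA was quantified by qRT-PCR normalised to ACTB, GAPDH and POLR2A, with bidirectional fitting versus DMSO.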

[14] = read-out: Bcl-2 (BAX) gene, BAX (gene 581); test: LTEA_HepaRG_BAX: Life Technologies and Expression Analysis (LTEA) Assay for Bcl-2 (BAX) gene using HepaRG (AID 2283470); conditions: mRNA level, 48 h; actives raise or lower the signal
Summary of the method: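 Concentration-response endpoint fitted in both directions relative to 0.5% DMSO vehicle. Human HepaRG cultures receive test chemicals for 48 h at up to 100 uM; BAX mRNA is quantified by qRT-PCR against housekeeping genes.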

[15] = read-out: adenosine kinase (ADK) gene, ADK (gene 132); test: LTEA_HepaRG_ADK: Life Technologies and Expression Analysis (LTEA) Assay for adenosine kinase (ADK) gene using HepaRG (AID 2283471); conditions: mRNA level, 48 h; actives raise or lower the signal
Summary of the method: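 ADK expression quantified by qRT-PCR, normalised to three housekeeping genes, after 48 h exposure of HepaRG cells to eight concentrations (top 100 uM, half-log steps, duplicate, 0.5% DMSO). Up- or down-regulation fitted relative to vehicle.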

[16] = read-out: Alpha-fetoprotein (AFP) gene, AFP (gene 174); test: LTEA_HepaRG_AFP: Life Technologies and Expression Analysis (LTEA) Assay for Alpha-fetoprotein (AFP) gene using HepaRG (AID 2283472); conditions: mRNA level, 48 h; actives raise or lower the signal
Summary of the method: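 After a 48 h plating period, cells are moved to serum-free induction medium and dosed in duplicate (100 uM maximum, half-log dilutions, 0.5% DMSO) for another 48 h. Total RNA goes to TaqMan qRT-PCR; AFP signal is housekeeping-normalized.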

BCL2L11 (gene 10018) = test: LTEA_HepaRG_BCL2L11: Life Technologies and Expression Analysis (LTEA) Assay for Bcl-2 (BCL2L11) gene using HepaRG (AID 2283473); conditions: mRNA level, 48 h; actives raise or lower the signal
Summary of the method: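 Differentiated human HepaRG cells were exposed 48 h in serum-free induction medium to eight half-log concentrations up to 100 uM in 0.5% DMSO, in duplicate. BCL2L11 mRNA was quantified by TaqMan qRT-PCR, normalized to ACTB, GAPDH and POLR2A; induction or repression fitted versus DMSO.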

[17] = CEETOX_H295R_TESTO: CeeTox H295R High-throughput Steroidogenesis Assay for Testosterone (TESTO) (AID 2283457); conditions: actives raise or lower the signal
Summary of the method: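 H295R adrenal cells, passage ≤10, exposed to chemicals for 48 h. Testosterone in medium measured by MTBE extraction and HPLC-MS/MS against a 7-point standard curve. Bidirectional fit versus DMSO; MTT viability checked in the same wells.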

[18] = read-out: Forkhead box O3 (FOXO3), FOXO3 (gene 2309); test: LTEA_HepaRG_FOXO3: Life Technologies and Expression Analysis (LTEA) Assay for Forkhead box O3 (FOXO3) using HepaRG (AID 2283459); conditions: mRNA level, 48 h; actives raise or lower the signal
Summary of the method: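 Differentiated human HepaRG cells in serum-free induction medium were exposed in duplicate for 48 h to eight half-log concentrations up to 100 uM in 0.5% DMSO. FOXO3 mRNA was quantified by qRT-PCR, normalized to ACTB, GAPDH and POLR2A, with bidirectional fitting versus DMSO.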

[19] = read-out: ATP-citrate lyase (ACLY), ACLY (gene 47); test: LTEA_HepaRG_ACLY: Life Technologies and Expression Analysis (LTEA) Assay for ATP-citrate lyase (ACLY) using HepaRG (AID 2283466); conditions: mRNA level, 48 h; actives raise or lower the signal
Summary of the method: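 Differentiated human HepaRG cells in serum-free induction medium exposed 48 h, in duplicate, to eight half-log concentrations from 100 uM top in 0.5% DMSO; ACLY mRNA measured by qRT-PCR, normalized to ACTB, GAPDH, POLR2A, fitted bidirectionally versus DMSO.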

Measured: AC50

Sequence of Broad substrate specificity ATP-binding cassette transporter ABCG2 (Homo sapiens) (Q9UNQ0 whole entry, looked up): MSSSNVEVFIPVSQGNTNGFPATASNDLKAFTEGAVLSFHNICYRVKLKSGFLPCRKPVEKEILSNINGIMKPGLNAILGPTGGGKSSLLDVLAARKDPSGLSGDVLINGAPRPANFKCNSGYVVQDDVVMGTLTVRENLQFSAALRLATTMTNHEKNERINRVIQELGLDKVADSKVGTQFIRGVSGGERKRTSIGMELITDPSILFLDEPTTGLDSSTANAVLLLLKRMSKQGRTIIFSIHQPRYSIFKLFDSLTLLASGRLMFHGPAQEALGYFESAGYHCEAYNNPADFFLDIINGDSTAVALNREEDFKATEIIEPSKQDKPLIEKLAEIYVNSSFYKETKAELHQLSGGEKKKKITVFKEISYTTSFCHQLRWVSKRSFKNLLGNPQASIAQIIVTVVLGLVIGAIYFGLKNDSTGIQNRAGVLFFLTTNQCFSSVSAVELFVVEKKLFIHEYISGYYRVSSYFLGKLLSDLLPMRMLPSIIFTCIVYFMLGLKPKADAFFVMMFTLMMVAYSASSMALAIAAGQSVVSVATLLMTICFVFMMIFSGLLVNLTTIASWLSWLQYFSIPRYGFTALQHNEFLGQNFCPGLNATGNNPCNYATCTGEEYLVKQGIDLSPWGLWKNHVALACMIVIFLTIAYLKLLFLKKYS

COC(=O)C=C(C)OP(=O)(OC)OC
active: [8] 21.4 µM
not listed: [17] | [18] | [19]
inactive: all other assays above

Cc1cc(Cl)ccc1OCC(=O)O
active: [1] 50 µM | [8] 50 µM | [11] 34.3 µM
not listed: [3] | [19]
inactive: all other assays above

CCOC(=O)CC(SP(=S)(OC)OC)C(=O)OCC (stereo unspecified)
active: [1] 22.8 µM
not listed: [3] | [18] | [19]
inactive: all other assays above

Cc1c(F)c(F)c(COC(=O)C2C(/C=C(\Cl)C(F)(F)F)C2(C)C)c(F)c1F (stereo unspecified)
active: [1] 50 µM | [8] 50 µM
not listed: [17] | [19]
inactive: all other assays above

CCCN(CCC)c1c([N+](=O)[O-])cc(S(N)(=O)=O)cc1[N+](=O)[O-]
inactive: [2] | [4] | [6] | [8] | [10] | [11] | [12] | [13] | [14] | [15] | [16] | BCL2L11 (gene 10018)
active: [1] 11.5 µM and 50 µM and 35.1 µM | [2] 75.8 µM and 76.8 µM | [4] 85.9 µM | [5] 89.8 µM and 84.8 µM and 82.3 µM | [6] 93.5 µM and 93.2 µM | [7] 93.6 µM and 74.3 µM and 90.4 µM | [8] 82 µM | [9] 92.1 µM and 82.3 µM and 84.7 µM | [10] 15.8 µM | [11] 77.5 µM | [13] 74.1 µM | [15] 80.6 µM | [16] 15.8 µM | BCL2L11 (gene 10018) 95.3 µM and 84.3 µM

O=C(O)c1nc(Cl)ccc1Cl
active: [1] 50 µM | [12] 27.3 µM
inactive: [1] | [2] | [4] | [18] | [5] | [6] | [7] | [8] | [9] | [10] | [19] | [11] | [12] | [13] | [14] | [15] | [16] | BCL2L11 (gene 10018)
